# Bioassay records as filed in PubChem BioAssay.
# An excerpt weighted towards active compounds, which were near 7.3% of everything screened.
# ELG1 genotoxic: genotoxicity induction in ELG1-luciferase HEK293T cells. actives 1.3% (n = 330,000). HEK293T ELG1-luciferase reporter, luminescence, 16 h. Potency, µM (doses to about 46 µM), without a hit: at the top dose activity change, positive = activation, most hits filed as activators; note: % of control where 0% means no effect; nearly all actives have a fitted effect of over 60% in size
#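 DMSO vehicle served as control against compound-treated ELG1-luciferase HEK293T cells; exposure lasted 16 hr at 37 °C and 5% CO2, followed by ONE-Glo luminescence detection after 30 min.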
# FLuc counter: inhibits or activates purified firefly luciferase, miR-21 counter-screen; Potency, µM (titrated, usually from 57.5 µM), without a hit: top-dose activity change, negative = inhibition, actives largely listed as inhibitors; actives 6.9% (n = 360,000); purified FLuc, Km substrates, luminescence inhibition; P08659; AID 588342;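 note: plate controls were vehicle for no effect and reference inhibitor for full effect; nearly all actives have a fitted effect of over 55% in size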
# Target sequence (P08659 whole entry, looked up): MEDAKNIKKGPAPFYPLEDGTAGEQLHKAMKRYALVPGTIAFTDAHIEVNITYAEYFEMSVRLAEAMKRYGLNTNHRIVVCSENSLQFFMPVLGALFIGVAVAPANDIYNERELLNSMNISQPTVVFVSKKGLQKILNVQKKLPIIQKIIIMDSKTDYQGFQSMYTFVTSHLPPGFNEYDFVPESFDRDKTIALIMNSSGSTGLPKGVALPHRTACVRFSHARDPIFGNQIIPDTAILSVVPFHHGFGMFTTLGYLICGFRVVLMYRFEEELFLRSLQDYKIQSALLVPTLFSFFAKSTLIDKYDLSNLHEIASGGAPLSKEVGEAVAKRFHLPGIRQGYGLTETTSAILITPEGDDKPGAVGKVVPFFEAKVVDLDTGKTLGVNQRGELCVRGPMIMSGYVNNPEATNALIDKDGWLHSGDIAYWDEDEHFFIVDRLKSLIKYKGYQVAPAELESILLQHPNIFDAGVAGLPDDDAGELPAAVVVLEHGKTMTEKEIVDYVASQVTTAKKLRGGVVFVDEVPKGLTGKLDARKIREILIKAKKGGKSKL
#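 Purified P. pyralis luciferase, 10 nM final, with Km-level 10 uM D-luciferin and 10 uM ATP in 50 mM Tris acetate pH 7.5, 10 mM Mg acetate, 0.01% Tween-20, 0.05% BSA; 6-point qHTS titration about 60 µM downward; luminescence read.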
# Rab9 promoter act: Rab9 promoter activation; Huh7 Rab9 promoter-luciferase reporter, luminescence, 24 h; Potency, µM (doses to about 9.22 µM), for inactives: at the highest dose activation, negative = inhibition, actives largely listed as activators; actives 2.8% (n = 320,000); AID 485297; note: % of control where 0% means no effect; nearly all actives have a fitted effect of over 60% in size
#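 Measured in stably transfected Huh7 cells bearing a Rab9 promoter–luciferase construct: 24 h compound treatment at 37 °C, followed by luminescence detection.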
# p53 reactivation: restores transcriptional activity of mutant p53 | H1299 p53-A138V BP100-luciferase reporter, luminescence, 24 h | Potency, µM (highest dose often 92.2 µM), without a hit: at the highest dose activity change, positive = activation, hits mostly activators | actives 0.063% (n = 320,000) | AID 504706; note: % of control where 0% means no effect; nearly all actives have a fitted effect of over 45% in size
#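 H1299 (p53-null), stable ts p53-A138V + BP100-Luc; 1000 cells/well, Opti-MEM/10% FBS; cpd 4 pt, 1:5; 24 h, 37 deg C, 5% CO2; detection reagent 10 min RT; luminescence.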
# NPC1 prom act: activates the NPC1 promoter; Huh7 NPC1 promoter luciferase reporter, 24 h; Potency, µM (highest dose often 9.22 µM), for inactives: at the top dose activation, usual class: activators; actives 2.4% (n = 320,000); AID 485313; note: % of control where 0% means no effect; nearly all actives have a fitted effect of over 60% in size
#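 Luminescence from an NPC1 promoter-driven luciferase reporter in stably transfected Huh7 cells was measured after 24 h compound treatment at 37 °C, followed by 10 min ambient incubation with luciferase detection reagent.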
# SMN2 splice up: enhancers of SMN2 splice variant expression. HEK293 SMN2-luciferase splicing reporter, luminescence, 30-36 h. Potency, µM (titrated, usually from 46.1 µM), without a hit: at the highest dose activity change, positive = activation, hits mostly activators. actives 2.8% (n = 210,000). AID 1458; note: % of control where 0% means no effect; nearly all actives have a fitted effect of over 55% in size
#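 HEK293 cells carry an SMN2 […]–luciferase reporter in which exon 7 inclusion puts luciferase in frame. Cells were plated 10-12 h before compound addition, then incubated 30-36 h at 37C. ONE-Glo luminescence was read; sodium butyrate at 4.5 mM final served as control.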
# The depositor's hits bear a star; ? = inconclusive; nt = not tested or not shown; [ ] = remark or other dose. Calls come from the whole dose curve; as a rule, active = well fitted curve in the direction sought with a large enough effect; inconclusive = small, poorly fitted or top-dose-only effect, or another doubt; inactive = no such curve, though single readings can be large; an effect the other way counts as inactive or inconclusive. Potency is the fitted concentration of half-maximal effect.
SMILES,ELG1 genotoxic,FLuc counter,Rab9 promoter act,p53 reactivation,NPC1 prom act,SMN2 splice up
CCOc1ccc(C(c2c(O)cc(C)n(Cc3ccco3)c2=O)N2CCCCC2)cc1 (configuration not stated),nt,-17.9%,nt,nt,nt,nt
N#Cc1ccccc1CSc1nc2ccc(NC(=O)c3ccccc3C(=O)O)cc2s1,12.3%,?,2.4%,10.2%,-4.5%,nt
O=C(COc1cccc2cccnc12)N/N=C/c1ccccc1O,1.3%,-10.4%,-6.5%,4.6%,-2.1%,nt
Nc1ccn([C@@H]2O[C@H](COC(=O)C34CC5CC(CC(C5)C3)C4)[C@@H](O)[C@@H]2O)c(=O)n1,nt,nt,nt,nt,nt,-10.7%[9.22 µM]
O=C(O)c1ccc(S(=O)(=O)N[C@H](Cc2ccc([N+](=O)[O-])cc2)C(=O)O)cc1,nt,0.9%,-0.7%,nt,-0.8%,nt
CC(=O)Nc1ccc(NC(=O)C/C(C)=N/NC(N)=S)cc1,-4.6%,-3.4%,-2.5%,1.7%,-4.9%,8.8%
CN(C)S(=O)(=O)c1ccc(Nc2ccc(-c3ccc4c(c3)OCCO4)nn2)cc1,2.5%,6.75µM*,8.7%,2.9%,-5.1%,2.0%
O=C(Nc1cccnc1)c1cc(-c2ccc(Br)cc2)on1,5.8µM*,2.13µM*,0.1%,9.1%,-0.5%,10.7%
Cc1[nH]n(-c2ccccc2)c(=O)c1C(c1ccc(C(=O)O)cc1)c1c(C)[nH]n(-c2ccccc2)c1=O,-2.0%,-13.8%,0.0%,-3.3%,4.3%,4.1%
Cc1ccc(SC[C@H](CC(C)C)N2CCN(C)CCC2=O)cc1,?,15.1µM*,3.55µM*,19.1%,?,nt
COc1ccc(OC)c(NC(=O)[C@H](CSCc2ccccc2)N2Cc3ccccc3C2=O)c1,nt,6.0%,nt,nt,nt,-1.5%
Cc1nc2nc(SCC(=O)N(C)Cc3ccccc3)nn2c(C)c1Cc1ccccc1Cl,nt,-4.5%,nt,nt,nt,1.4%
COc1ccc(C2CC(c3ccccc3)=NN2c2ccc(N)cc2)cc1 (configuration not stated),12.6%,9.53µM*,4.1%,-5.5%,-4.6%,8.1%
COc1cc2[nH]c(=O)n(Cc3ccc(C(=O)N4CCN(c5cc(Cl)ccc5C)CC4)cc3)c(=O)c2cc1OC,nt,-3.3%,nt,nt,nt,0.9%
Cc1ccc(NC(=O)N2CCC(c3ccccc3)C2)cc1C (configuration not stated),?,4.78µM*,0.794µM*,18.2%,1.41µM*,12.6µM*
C/C(=N/Nc1ccc([N+](=O)[O-])cc1)c1c[nH]c2ccccc12,8.3%,?,?,nt,22.2%,nt
Nc1ccc(C(=O)OCc2nc3cc4ccccc4cc3[nH]2)cc1,-5.7%,?,14.9%,0.9%,0.6%,?
Nc1c(C(=O)Nc2ccc(Br)cc2)sc2nc(-c3ccco3)ccc12,2.2%,?,-3.7%,5.7%,23.2%,-29.0%
COc1cc(C)ccc1OCCOc1cc(C)ccc1Cl,-1.8%,13.5µM*,-4.1%,5.7%,4.4%,nt
CCc1ccccc1NC(=O)Cn1c(=O)n(CCCCCC(=O)NCc2ccc(C)cc2)c(=O)c2sccc21,nt,-3.6%,nt,nt,nt,-0.2%
Fc1ccccc1CSc1nc2ccccc2[nH]1,?,2.39µM*,1.26µM*,?,1.78µM*,5.62µM*
COc1ccccc1C(=O)Nc1ccc2[nH]ncc2c1,10.3%,?,22.1%,6.4%,0.2%,nt
CC(=O)c1cccc(NC(=O)c2ccoc2C)c1,2.3%,-4.6%,-1.1%,-2.1%,-4.4%,6.4%
COc1ccc(-c2nc3ccccn3c2CN2CCN(c3ccccc3F)CC2)cc1,-5.0%,16.9µM*,2.3%,-7.6%,0.8%,5.2%
CCn1c(/N=C/c2ccc(OC)cc2O)nc2ccccc21,1.4%,0.953µM*,9.3%,nt,-0.5%,nt
SMILES,ELG1 genotoxic,FLuc counter,Rab9 promoter act,p53 reactivation,NPC1 prom act,SMN2 splice up
O=C1/C(=C/c2ccc([N+](=O)[O-])cc2)CCC1C1CCCC1 (configuration not stated),13.4%,0.757µM*,-0.8%[1.84 µM],14.5%,-6.5%,nt
CCN(CC)c1ccc(C=Nc2ccc(C#N)cc2)c(O)c1,9.4%,-11.6%,0.7%,10.1%,-0.2%,-6.6%
COc1ccc(-c2cc(C(=O)O)c3ccccc3n2)c(OC)c1,16.3%,?,-0.7%,2.2%,-2.7%,20.4%
Cc1cc(C)cc(NC(=O)Nc2cccs2)c1,nt,9.53µM*,nt,nt,nt,15.2%
O=C(c1c[nH]c2ccccc12)N1CCN(c2ccccc2)CC1,-5.3%,-15.9%,14.3%,-3.2%,-1.2%,13.8%
CCN(c1ccccc1)S(=O)(=O)c1nnc(NC(=O)C(C)Oc2ccccc2)s1 (configuration not stated),nt,-19.4%,nt,nt,nt,nt
COc1ccc(N=Cc2c(O)[nH]c3ccccc23)cc1,?,2.69µM*,1.58µM*,15.6%,1.58µM*,12.6µM*
O=C(c1c[nH]c2ccccc12)N1CCN(Cc2ccccc2)CC1,-4.7%,21.3µM*,3.7%,0.6%,-3.4%,-18.3%
CC1=CC(C)(C)Nc2ccc(OC(=O)c3ccco3)cc21,22.7%,21.3µM*,16.6%,-19.8%,-2.6%,-15.7%
Cc1ccc(C=Nc2cc([N+](=O)[O-])ccc2C)s1,1.4%,0.3%,0.2%,-9.3%,4.8%,13.3%
O=C(CSc1ccccc1)Nc1ccc(-c2nc3ccccc3[nH]2)cc1,?,?,3.16µM*,nt,2.24µM*,8.91µM*
COc1ccccc1Cc1nc2ccccc2nc1SCC(=O)Nc1cccc(Cl)c1C,nt,-2.1%,nt,nt,nt,nt
CC1=NN(c2ccccc2)C(=O)C1/C=C1/NC(=S)NC1=O (configuration not stated),-0.9%,16.9µM*,9.6%,-0.6%,1.2%,nt
CC(=O)Nc1ccc(SC[C@H](CC(C)C)N2CCN(CC(C)C)CCC2=O)cc1,0.9%,-1.3%,-3.7%,-3.2%,-2.2%,nt
COc1cccc(CNC(=O)c2ccncc2)c1,-4.9%,16.9µM*,0.3%,-0.7%,3.7%,nt
COc1cc(NC(=O)C2CCCN(S(=O)(=O)c3cn(C)cn3)C2)cc(OC)c1 (configuration not stated),nt,-0.9%,nt,nt,nt,nt
CCCCn1c(/N=C/c2ccc(N(C)C)cc2)nc2ccccc21,-0.9%,1.9µM*,-2.1%,7.3%,-0.1%,-20.2%
Cc1ccc(S(=O)(=O)Nc2cccc(-c3ccc4nncn4n3)c2)cc1,6.2%,-1.4%,-21.5%,-6.3%,-20.2%,nt
O=C(Nc1ccc(Cl)cc1Cl)c1ccc2c(=O)n3c(nc2c1)CCC3,?,10.7µM*,1.41µM*,?,1.78µM*,nt
COc1cccc(NC(=O)C(c2ccccc2)N2CCNC(=O)C2)c1 (configuration not stated),4.0%,-2.3%,1.2%,-0.1%,1.1%,5.3%
CCCc1ccc2oc(C(=O)N3CCC[C@H]3CO)c(C)c2c1,?,10.7µM*,3.16µM*,nt,6.31µM*,nt
O=C(Nc1ccc(O)c(-c2nc3ccccc3s2)c1)c1cccs1,2.7%,?,-1.0%,-8.0%,7.5%,15.2%
CC1=CC(=C2C(=O)c3ccccc3C2=O)C=C(C)N1C,?,12µM*,2.51µM*,?,2.51µM*,7.3%
